Test [1] is described as follows: NCI Yeast Anticancer Drug Screen. Data for the rad50 strain (AID 155).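 Further: 0% = growth of vehicle-only cultures of the same strain.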 Particulars: S. cerevisiae rad50 strain growth inhibition, active compounds read high; at 50.0 µM unless noted. Summed up:
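Compounds were tested on a yeast strain with an engineered DNA damage repair alteration; the reported value is growth inhibition normalised to vehicle treatment.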

The nature of test [2]: NCI Yeast Anticancer Drug Screen. Data for the mec2-1 strain (AID 157). The following applies: S. cerevisiae mec2-1 strain, active compounds read high; at 50.0 µM unless noted. Summed up: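 Growth inhibition is read against vehicle-treated controls after compound exposure of the mec2-1 yeast strain, which is defective in DNA damage repair or cell cycle control.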
Test [3] in a line: NCI Yeast Anticancer Drug Screen. Data for the sgs1 mgt1 strain (AID 161).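 Further: 0% = growth of cultures given vehicle only.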 Particulars: S. cerevisiae sgs1 mgt1 strain, active compounds read high; at 50.0 µM unless noted. In outline: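 Yeast cells carrying a defined DNA-repair defect were exposed to test compounds. Growth inhibition was measured relative to vehicle-treated controls.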
Test [4] is described as follows: NCI Yeast Anticancer Drug Screen. Data for the cln2 rad14 strain (AID 165).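 Further: 0% = growth equal to vehicle treated cultures.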 Particulars: S. cerevisiae cln2 rad14 strain, active compounds read high; at 50.0 µM unless noted. Summed up:
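Growth inhibition, relative to vehicle-treated controls, is the read-out. The test organism is a yeast strain with defined genetic alterations, cln2 rad14.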

The nature of test [5]: NCI Yeast Anticancer Drug Screen. Data for the bub3 strain (AID 167). The following applies: S. cerevisiae bub3 mutant strain, active compounds read high; at 50.0 µM unless noted. Summed up: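 Growth of a checkpoint-deficient yeast mutant is measured after compound exposure. Values represent inhibition relative to vehicle.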
Test [6] is described as follows: NCI Yeast Anticancer Drug Screen. Data for the mlh1 rad18 strain (AID 175). The following applies: S. cerevisiae mlh1 rad18 strain growth inhibition, active compounds read high; at 50.0 µM unless noted. In outline: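 Cells of a genetically altered yeast strain, deficient in DNA damage repair, were treated with compound. Their growth was then compared with that of vehicle-treated cultures to give inhibition.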

About 79,000 compounds went through this panel and 15% of them were active in at least one assay; those are over-represented in the sample as a whole. A number with no mark means an inactive call. Calls of active or inactive are those of the source. No stated cut-off is given here; in the data, active means growth inhibition above about 70%; inactive means the rest.

In the case of `O=C1CN(Cc2cccc(Cl)c2)CC(=O)N2Cc3ccccc3CN12`, the growth inhibition in test [1] is 34.4%; in test [2] it was -1%; in test [3], 14.2%; in test [4], -10.8%; in test [5], 8.9%; in test [6], -11.5%.
In the case of `C#CC(O)C1OC(C)(C)OC1C1COC(C)(C)O1` (stereo unspecified), the growth inhibition was 4.15% in test [1]; 6.5% in test [2]; 13.2% in test [3]; -4.4% in test [4]; -3.6% in test [5]; -5.65% in test [6].
Regarding `OC1CC2CCCCC2CC1(O)c1ccc(OCc2ccccc2)c(OCc2ccccc2)c1` (stereo unspecified), the growth inhibition was 16.6% in test [1]; -9.55% in test [2]; -19% in test [3]; 14.8% in test [4]; 3.4% in test [5]; -5.2% in test [6].
Consider `CCCCC(/C=C(\C(C)=O)C(=O)OCC)CC` (stereo unspecified), for which the growth inhibition is -5.95% in test [1]; -39.1% in test [2]; -28.1% in test [3]; -10.5% in test [4]; -37% in test [5]; -40.6% in test [6].
Take `COC(=O)C1CCC(=O)N1Cc1cccs1` (stereo unspecified): the growth inhibition is -22.9% in test [1]; -1.7% in test [2]; -11.1% in test [3]; 22.1% in test [4]; 3.55% in test [5]; -13.2% in test [6].
For the compound `COC(=O)c1ccc(N=NN(C)CN=[N+]=[N-])cc1`, the growth inhibition in test [1] was 13.3%; in test [2] it was 19.7%; in test [3], 21.2%; in test [4] it was -21.3%; in test [5] it was 11.3%; in test [6], 3.15%.
`CN1C=C(C(N)=O)Cc2ccsc21`: the growth inhibition in test [1] is 10.7%; in test [2] it was -10.8%; in test [3], -15.8%; in test [4], -8.95%; in test [5] it was -17.1%; in test [6] it was -18.5%.
Consider `COC(=O)NC1C(OC(C)=O)C(OC(C)=O)C(COC(C)=O)OC1n1ccc(NC(C)=O)nc1=O` (stereo unspecified), for which the growth inhibition in test [1] was 8.65%; in test [2], 1.4%; in test [3], 5.9%; in test [4], 18.6%; in test [5], 0.15%; in test [6], 5.1%.
For the compound `CCOC(=O)Nc1nc2ccccc2n1CN1CCCC1`, the growth inhibition in test [1] is -4.7%; in test [2], -17.9%; in test [3] it was -11.3%; in test [4] it was 3.65%; in test [5], 22.4%; in test [6] it was 18.8%.
Regarding `COc1ccc(/C=C2\N=C(N3CCCC(CO)C3)NC2=O)cc1` (stereo unspecified), the growth inhibition is -35.1% in test [1]; -2.4% in test [2]; 8.3% in test [3]; 1.9% in test [4]; -3.85% in test [5]; -34% in test [6].
In the case of `O=C1OCC(c2ccccc2)=C1c1ccccc1`, the growth inhibition was 22.3% in test [1]; -3% in test [2]; 20.3% in test [3]; -16% in test [4]; 6.35% in test [5]; 16.6% in test [6].
Regarding `CC(C)OC(=O)CCC(N)C(=O)O` (stereo unspecified), the growth inhibition in test [1] is 2.95%; in test [2] it was 0.6%; in test [3], 1.85%; in test [4], -4.8%; in test [5] it was 2.55%; in test [6], 0.1%.
On to `Cc1cccc(Cl)c1NC(=O)c1c(Cl)c(Cl)c(Cl)c(Cl)c1C(=O)O`, for which the growth inhibition is 11.4% in test [1]; 10.6% in test [2]; -0.35% in test [3]; -30.1% in test [4]; -1.65% in test [5]; 22.2% in test [6].
With `COc1ccc(/C=N/NC(=O)c2ccccc2)c(OC)c1`, the growth inhibition was 17.1% in test [1]; 0% in test [2]; 6.65% in test [3]; 17.7% in test [4]; 28.2% in test [5]; 9.3% in test [6].
With `O=c1n(-c2ccccc2)c(=O)n(-c2ccccc2)c(=O)n1-c1ccccc1`, the growth inhibition in test [1] is -2.2%; in test [2], -13.2%; in test [3] it was -17.1%; in test [4], 5%; in test [5], 7.45%; in test [6], -14.7%.
As to `CCC(O)c1ccc(OCc2ccccc2)c(OC)c1` (stereo unspecified), the growth inhibition in test [1] was 7.35%; in test [2], -2.1%; in test [3], 24.6%; in test [4], -43.1%; in test [5], -4.05%; in test [6], 2.25%.
For `CCCCN(CCCC)CCC(O)c1cc(-c2ccc(C(F)(F)F)cc2)nc(C(F)(F)F)c1` (stereo unspecified), the growth inhibition is 98.5% (active) in test [1]; 56.2% in test [2]; 97.6% (active) in test [3]; 97.8% (active) in test [4]; 47.1% in test [5]; 96.8% (active) in test [6].
Regarding `Cc1n[nH]c(=O)n1/N=C/c1ccncc1`, the growth inhibition in test [1] was 8.45%; in test [2], 6.95%; in test [3], -6%; in test [4] it was -17%; in test [5], -4.35%; in test [6], 7%.
For `C=CC(=O)NC12CC3CC(CC(C3)C1)C2`, the growth inhibition in test [1] was -4.45%; in test [2], -0.3%; in test [3], -8.1%; in test [4], -23.9%; in test [5] it was -15.6%; in test [6], 0.05%.
Consider `O=C(Oc1cccc(OC(=O)c2ccccc2O)c1)c1ccccc1O`, for which the growth inhibition in test [1] was -1.05%; in test [2] it was -7.95%; in test [3] it was 9.8%; in test [4], -30.8%; in test [5], 25.9%; in test [6], -5.35%.
`c1cncc(C2c3[nH]c4ccccc4c3CCN2CCCN2CCCCC2)c1` (stereo unspecified): the growth inhibition in test [1] was -5.2%; in test [2], -36.7%; in test [3], 2.3%; in test [4], 10.7%; in test [5], -9.55%; in test [6], -0.5%.

The values are drawn from PubChem BioAssay (NCI).
